Here are results for nine molecules from PubChem BioAssay (NCI).

Assay [1] is described as follows: NCI Yeast Anticancer Drug Screen. Data for the rad50 strain (AID 155).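 Also: 0% = growth of vehicle-only cultures of the same strain.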 The conditions noted are these: S. cerevisiae rad50 strain growth inhibition, hits give high values. The method, boiled down: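 Compounds were tested on a yeast strain with an engineered DNA damage repair alteration; the reported value is growth inhibition normalised to vehicle treatment.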
A short description of assay [2]: NCI Yeast Anticancer Drug Screen. Data for the mec2-1 strain (AID 157). The conditions noted are these: S. cerevisiae mec2-1 strain, hits give high values. The method, boiled down: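 Yeast mec2-1 mutant treated with compound. Readout: growth inhibition vs vehicle controls.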
Assay [3] in a line: NCI Yeast Anticancer Drug Screen. Data for the sgs1 mgt1 strain (AID 161).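 Also: 0% = growth of cultures given vehicle only.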 Particulars: S. cerevisiae sgs1 mgt1 strain, hits give high values. The method, boiled down: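 Inhibition of yeast growth, normalised to vehicle-treated controls, is reported for a strain bearing genetic alterations in DNA damage repair.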
A short description of assay [4]: NCI Yeast Anticancer Drug Screen. Data for the cln2 rad14 strain (AID 165).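 Also: 0% = growth equal to vehicle treated cultures.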 Particulars: S. cerevisiae cln2 rad14 strain, hits give high values. The method, boiled down: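 cln2 rad14 yeast strain; compound exposure; growth inhibition read vs vehicle controls.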
Assay [5] can be described thus: NCI Yeast Anticancer Drug Screen. Data for the bub3 strain (AID 167). Particulars: S. cerevisiae bub3 mutant strain, hits give high values. In short, it runs like this: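 Growth of a checkpoint-deficient yeast mutant is measured after compound exposure. Values represent inhibition relative to vehicle.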
Assay [6] can be described thus: NCI Yeast Anticancer Drug Screen. Data for the mlh1 rad18 strain (AID 175). The conditions noted are these: S. cerevisiae mlh1 rad18 strain growth inhibition, hits give high values. The method, boiled down:
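Yeast w/ defined DNA-repair lesions; compound exposure; growth vs vehicle controls → % inhibition.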

Setting [7] is: at 5.0 µM (retest, dose inferred, filed as 0.5).
Setting [8] is: at 50.0 µM (retest, dose inferred, filed as 5.0).

Each structure is given as a SMILES string. The panel holds about 79,000 compounds, 15% with a hit somewhere; the sample as a whole holds those more often. Values without a mark were called inactive. Calls of active or inactive are those of the source. Rule as the data show it: active = growth inhibition above about 70%; inactive = the rest.

For the molecule `Cc1ccc2c(c1)C1(SC(CC(=O)O)C(=O)N1c1ccc(Cl)cc1)C(=O)N2` (configuration not stated), the growth inhibition in assay [1] (setting [7]) is 4%; in assay [1] (setting [8]), 5%; in assay [1] (at 50.0 µM), 2.3%; in assay [2] (setting [7]), 0%; in assay [2] (setting [8]) it was -1%; in assay [2] (at 50.0 µM) it was 12.3%. Besides, the growth inhibition is 1% in assay [3] (setting [7]); -6% in assay [3] (setting [8]); -6.85% in assay [3] (at 50.0 µM); -1% in assay [4] (setting [7]); -4% in assay [4] (setting [8]); -4.2% in assay [4] (at 50.0 µM). Besides, the growth inhibition in assay [5] (setting [7]) is 1%; in assay [5] (setting [8]), 0%; in assay [5] (at 50.0 µM), -2.8%; in assay [6] (setting [7]), 0%; in assay [6] (setting [8]), -49%; in assay [6] (at 50.0 µM), 10.5%.
`CC(C)(C)OC(=O)N(CCCCNCc1ccc2ccccc2c1)CCCNCc1ccc2ccccc2c1`: the growth inhibition in assay [1] (setting [7]) was 17%; in assay [1] (setting [8]) it was 99% (active); in assay [1] (at 50.0 µM), 91% (active); in assay [2] (setting [7]), 19%; in assay [2] (setting [8]) it was 99% (active); in assay [2] (at 50.0 µM), 92.6% (active). For the same molecule, the growth inhibition in assay [3] (setting [7]) was -7%; in assay [3] (setting [8]) it was 99% (active); in assay [3] (at 50.0 µM) it was 76.5% (active); in assay [4] (setting [7]), 3%; in assay [4] (setting [8]), 98% (active); in assay [4] (at 50.0 µM), 89% (active). Besides, the growth inhibition in assay [5] (setting [7]) was 18%; in assay [5] (setting [8]), 97% (active); in assay [5] (at 50.0 µM), 90.5% (active); in assay [6] (setting [7]), 26%; in assay [6] (setting [8]), 99% (active); in assay [6] (at 50.0 µM), 91% (active).
On to `COc1cccc2c1C(=O)c1c(O)c3c(c(O)c1C2=O)C[C@@](O)(/C(C)=N/NS(C)(=O)=O)C[C@@H]3OC1CC(N)C(O)C(C)O1` (some centres not stated), for which the growth inhibition is 42% in assay [1] (setting [7]); 94% (active) in assay [1] (setting [8]); 95.2% (active) in assay [1] (at 50.0 µM); 18% in assay [2] (setting [7]); 80% (active) in assay [2] (setting [8]); 81.3% (active) in assay [2] (at 50.0 µM). Moreover, the growth inhibition in assay [3] (setting [7]) was 12%; in assay [3] (setting [8]), 77% (active); in assay [3] (at 50.0 µM), 94.2% (active); in assay [4] (setting [7]), 15%; in assay [4] (setting [8]), 52%; in assay [4] (at 50.0 µM) it was 70% (active). Also, the growth inhibition in assay [5] (setting [7]) was 12%; in assay [5] (setting [8]) it was 91% (active); in assay [5] (at 50.0 µM), 90.5% (active); in assay [6] (setting [7]) it was 14%; in assay [6] (setting [8]), 89% (active); in assay [6] (at 50.0 µM), 91.6% (active).
Consider `CN(/N=C/C(O)C(O)C(O)CO)c1ccccc1` (configuration not stated), for which the growth inhibition was 20% in assay [1] (setting [7]); 97% (active) in assay [1] (setting [8]); 98% (active) in assay [1] (at 50.0 µM); 3% in assay [2] (setting [7]); 99% (active) in assay [2] (setting [8]); 98.5% (active) in assay [2] (at 50.0 µM). The growth inhibition in assay [3] (setting [7]) was 9%; in assay [3] (setting [8]), 99% (active); in assay [3] (at 50.0 µM) it was 98.5% (active); in assay [4] (setting [7]) it was 14%; in assay [4] (setting [8]) it was 98% (active); in assay [4] (at 50.0 µM), 98.5% (active). The growth inhibition in assay [5] (setting [7]) is 36%; in assay [5] (setting [8]), 99% (active); in assay [5] (at 50.0 µM), 98.5% (active); in assay [6] (setting [7]), 47%; in assay [6] (setting [8]) it was 99% (active); in assay [6] (at 50.0 µM), 98.8% (active).
Regarding `CCOC1(OCC)Cc2nc3ccccc3cc21`, the growth inhibition in assay [1] (setting [7]) was 4%; in assay [1] (setting [8]) it was 94% (active); in assay [1] (at 50.0 µM), 96.7% (active); in assay [2] (setting [7]), -2%; in assay [2] (setting [8]) it was 96% (active); in assay [2] (at 50.0 µM) it was 96.8% (active). For the same molecule, the growth inhibition in assay [3] (setting [7]) is 2%; in assay [3] (setting [8]), 96% (active); in assay [3] (at 50.0 µM) it was 95.5% (active); in assay [4] (setting [7]) it was 0%; in assay [4] (setting [8]) it was 91% (active); in assay [4] (at 50.0 µM), 92.5% (active). The growth inhibition in assay [5] (setting [7]) is -2%; in assay [5] (setting [8]), 93% (active); in assay [5] (at 50.0 µM), 96.7% (active); in assay [6] (setting [7]), 3%; in assay [6] (setting [8]) it was 95% (active); in assay [6] (at 50.0 µM), 97.2% (active).
For the molecule `OCCN1CCN(CCCN2c3cc(Cl)ccc3Sc3ccsc32)CC1`, the growth inhibition in assay [1] (setting [7]) was -8%; in assay [1] (setting [8]), 98% (active); in assay [1] (at 50.0 µM) it was 98.5% (active); in assay [2] (setting [7]), 0%; in assay [2] (setting [8]) it was 98% (active); in assay [2] (at 50.0 µM) it was 98.4% (active). In addition, the growth inhibition is -7% in assay [3] (setting [7]); 95% (active) in assay [3] (setting [8]); 98.7% (active) in assay [3] (at 50.0 µM); -7% in assay [4] (setting [7]); 97% (active) in assay [4] (setting [8]); 94.4% (active) in assay [4] (at 50.0 µM). In addition, the growth inhibition was -2% in assay [5] (setting [7]); 97% (active) in assay [5] (setting [8]); 97.6% (active) in assay [5] (at 50.0 µM); -7% in assay [6] (setting [7]); 97% (active) in assay [6] (setting [8]); 98.1% (active) in assay [6] (at 50.0 µM).
Regarding `O=[N+]([O-])c1ccc(NS(=O)(=O)c2ccc(Cl)c(Cl)c2Cl)c([N+](=O)[O-])c1`, the growth inhibition is 22% in assay [1] (setting [7]); 18% in assay [1] (setting [8]); 78.2% (active) in assay [1] (at 50.0 µM); 24% in assay [2] (setting [7]); 21% in assay [2] (setting [8]); 42.1% in assay [2] (at 50.0 µM). In addition, the growth inhibition in assay [3] (setting [7]) is 31%; in assay [3] (setting [8]), 38%; in assay [3] (at 50.0 µM), 81% (active); in assay [4] (setting [7]), 16%; in assay [4] (setting [8]), 25%; in assay [4] (at 50.0 µM), 45.1%. Also, the growth inhibition in assay [5] (setting [7]) was 11%; in assay [5] (setting [8]), 10%; in assay [5] (at 50.0 µM), 7.15%; in assay [6] (setting [7]), 22%; in assay [6] (setting [8]), 20%; in assay [6] (at 50.0 µM), 75.2% (active).
As to `COc1ccc([N+](=O)[O-])cc1Nc1c2ccccc2nc2ccccc12`, the growth inhibition was 6% in assay [1] (setting [7]); 69% in assay [1] (setting [8]); 80.8% (active) in assay [1] (at 50.0 µM); 17% in assay [2] (setting [7]); 70% (active) in assay [2] (setting [8]); 64.2% in assay [2] (at 50.0 µM). Further, the growth inhibition in assay [3] (setting [7]) was 0%; in assay [3] (setting [8]) it was 58%; in assay [3] (at 50.0 µM) it was 49%; in assay [4] (setting [7]) it was -2%; in assay [4] (setting [8]), -16%; in assay [4] (at 50.0 µM) it was 37.5%. For the same molecule, the growth inhibition in assay [5] (setting [7]) is -1%; in assay [5] (setting [8]) it was 49%; in assay [5] (at 50.0 µM), 46.5%; in assay [6] (setting [7]), 1%; in assay [6] (setting [8]), 6%; in assay [6] (at 50.0 µM), 41%.
With `Cc1ccc(S(=O)(=O)NCCCSCCO)cc1`, the growth inhibition in assay [1] (setting [7]) is 6%; in assay [1] (setting [8]) it was 45%; in assay [1] (at 50.0 µM), 80.2% (active); in assay [2] (setting [7]), -45%; in assay [2] (setting [8]), 91% (active); in assay [2] (at 50.0 µM) it was 84.4% (active). Moreover, the growth inhibition is -12% in assay [3] (setting [7]); 25% in assay [3] (setting [8]); 70.4% (active) in assay [3] (at 50.0 µM); 9% in assay [4] (setting [7]); 57% in assay [4] (setting [8]); 74% (active) in assay [4] (at 50.0 µM). Besides, the growth inhibition in assay [5] (setting [7]) was -11%; in assay [5] (setting [8]), 63%; in assay [5] (at 50.0 µM), 74.2% (active); in assay [6] (setting [7]) it was -1%; in assay [6] (setting [8]), 90% (active); in assay [6] (at 50.0 µM), 54.6%.
